Experiments:
Assay type in all cases: functional
[1] = tested on: Plasmodium falciparum; experiment: GSK_TCMDC: Inhibition of Plasmodium falciparum 3D7 in whole red blood cells, using parasite LDH activity as an index of growth. Test compounds present at 2uM
[2] = tested on: Plasmodium falciparum; experiment: GSK_TCMDC: Inhibition of Plasmodium falciparum Dd2 in whole red blood cells, using parasite LDH activity as an index of growth. Test compounds present at 2uM
[3] = tested on: HepG2; experiment: GSK_TCMDC: Percent inhibition of human HepG2 cell line. Test compounds present at 10uM.

SMILES | Inhibition [1] | Inhibition [2] | Inhibition [3]
CC(C)CNC(=O)c1cncc(-c2ccc(CNCCCc3ccccc3)cc2)c1.O=C(O)C(F)(F)F | 100% | 73% | 28%
Cc1ccc(CN2CCCCC(NC(=O)c3cc4ccccc4s3)C2)cc1.O=C(O)C(F)(F)F (stereo not drawn) | 94% | 8% | 9%
CC(C)Cc1cn(-c2nc(-c3nc4ccccc4[nH]3)cs2)c2cc(Cl)ccc12.Cl | 99% | 68% | 9%
Cc1cc(OCCCN2CCC(NS(=O)(=O)c3ccc(C(F)(F)F)cc3)CC2)c2ccccc2n1 | 95% | 24% | 12%
CC(C)(C)OC(=O)N[C@@H](Cc1ccccc1)C(=O)Nc1cccc(-c2cccc(NC(=O)[C@H](Cc3ccccc3)NC(=O)OC(C)(C)C)c2)c1 | 100% | 97% | 10%
Cc1ccc2cc(C3NC(=O)c4ccccc4N3)c(Cl)nc2c1 (stereo not drawn) | 91% | 38% | 0%
Cc1ccc(NC(=O)Nc2ccc(Cl)cc2)cc1-c1ccc(C(=O)Nc2ccncc2)cc1 | 99% | 63% | 54%
CCc1ccc(CN2CCC(CNC(=O)c3cc(-c4ccccc4F)cs3)C2)cc1.O=C(O)C(F)(F)F (stereo not drawn) | 100% | 3% | 29%
COc1ccc2ncc(Cl)c(CCN3CCC(NCc4ccc5c(n4)NC(=O)CO5)CC3)c2c1.Cl | 92% | 26% | 25%
CN(Cc1cc(C(F)(F)F)cc(C(F)(F)F)c1)C(=O)C(Cc1ccc(F)cc1)C1CCCNC1 (stereo not drawn) | 96% | 89% | 10%
Br.Oc1ccc(CCNCCCCCCNCCc2ccc(Cl)cc2)c(Cl)c1O | 100% | 30% | 23%
COc1ccc2c(c1)[nH]c1c(C=Cc3ccccc3)nccc12.O=[N+]([O-])O | 91% | 6% | 19%
CCCCCCc1ncc(-c2cc3cc(O)c(-c4ccccc4)cc3oc2=O)s1 | 90% | 63% | 4%
CCC(C)c1ccc(NC(=O)C(C)c2ccc([N+](=O)[O-])cc2)cc1 (stereo not drawn) | 100% | 100% | 14%
Cl.Oc1cc(Nc2ccnc3ccc(I)cc23)c(F)cc1Cl | 95% | 13% | 20%
O=C(CCCCCNC(=O)c1ccc(O)c(-c2ccc(Cl)c(Cl)c2)c1)NCc1cccc2ccccc12 | 99% | 15% | 2%
O=C(c1cnn(-c2ccccc2)c1C(F)(F)F)N1CCN(c2ccnc3cc(Cl)ccc23)CC1 | 89% | 94% | 34%
NC1CCCN(Cc2ccc(-c3ccc(-c4nc5cc(F)ccc5[nH]4)s3)cc2)C1.O=C(O)C(F)(F)F (stereo not drawn) | 100% | 98% | 40%
Br.CC1(C)N=C(N)N=C(N)N1OCCCOc1cccc(C(=O)O)c1 | 94% | 96% | 73%
CCCCC(O)c1cc(O)c2c(c1)OC(C)(C)CC2C1=CCN(Cc2ccc3ccccc3c2)CC1 (stereo not drawn) | 100% | 97% | 7%
O=C(Nc1nc(-c2ccccn2)cs1)c1ccc(S(=O)(=O)N2CCc3ccccc32)cc1 | 89% | 15% | 47%

SMILES | Inhibition [1] | Inhibition [2] | Inhibition [3]
CCC1(C)N=C(N)N=C(N)N1c1ccc(Cl)cc1.Cl (stereo not drawn) | 95% | 0% | 7%
COc1ccccc1CCNc1nc(C)cc(N[C@@H](Cc2ccccc2)C(=O)NCCOc2ccccc2)n1.O=C(O)C(F)(F)F | 100% | 76% | 20%
Cc1ccc(Nc2nc(C)cc(NCc3ccc(-n4ccnc4)cc3)n2)cc1 | 100% | 100% | 33%
COCCOc1nc(N)nc2ncc(Cc3cc(OC)ccc3OC)c(C)c12 | 96% | 0% | 61%
CCOc1ccc(C(C)NC(=O)C2COc3ccccc3O2)cc1OCC (stereo not drawn) | 100% | 100% | 0%
Cc1[nH]cnc1CSCCNC(=N)NCCCCCCCCNC(=N)NCCSCc1nc[nH]c1C.Cl | 96% | 95% | 24%
O=C(C=Cc1ccc(Cl)c(Cl)c1)NCCCCCN1CCC(CCNC(=O)/C=C/c2ccccc2)CC1 | 97% | 1% | 25%
CC1(C)NC(=N)N=C(NOCC=Cc2ccccc2)N1 | 98% | 2% | 35%
CC(=O)Nc1ccc(OCCCCN(Cc2ccccc2OC(F)(F)F)c2ccc(C(F)(F)F)c(C#N)c2)c(Cl)c1 | 89% | 96% | 11%
COC(=O)C(c1ccc(NC(=O)[C@H](CC(C)C)NC(=O)OC(C)(C)C)cc1)c1ccc(NC(=O)[C@H](CC(C)C)NC(=O)OC(C)(C)C)cc1 | 94% | 42% | 0%
O=C(/C=C/c1ccc(Cl)cc1)NCCCCCN1CCCN(C(=O)Nc2cccc(Cl)c2)CC1 | 85% | 10% | 19%
Cc1c(CNCCCNc2nc3ccccc3[nH]2)[nH]c2cc(Cl)cc(Cl)c12 | 100% | 0% | 59%
COc1ccc(Nc2nccc(NCCNC(=O)Nc3ccccc3F)n2)cc1 | 85% | 4% | 4%
CC(C)c1ccc(NC(=O)c2cccc(CN3CCCN(Cc4cccc(C#N)c4)CC3)c2)cc1.O=C(O)C(F)(F)F | 93% | 15% | 48%
CC(=O)Nc1cccc(Nc2nccc(-c3c(-c4cccc(NC(=O)c5c(F)cccc5F)c4)nn4ncccc34)n2)c1 | 96% | 51% | 83%
CCN(CC)CCNC(=O)c1ccc(N/C=C2\C(=O)Nc3ccc(S(=O)(=O)Cc4c(Cl)cccc4Cl)cc32)cc1 | 100% | 56% | 25%
COc1cc2ncnc(Nc3ccc(Br)c(Cl)c3)c2cc1OC.Cl | 100% | 15% | 22%
Clc1ccc(Nc2nc3nonc3nc2Nc2ccc(Cl)c(Cl)c2)cc1 | 99% | 92% | 75%
CC(C)[C@H]1CC[C@H](C)C[C@@H]1OC(=O)N[C@@H](Cc1ccc(O)cc1)C(=O)NC1CCN(Cc2ccc(OCCCN(C)C)cc2)C1 (stereo partly drawn) | 99% | 64% | 27%
COc1ccc(-c2cccc(CNC3CCN(C)CC3)c2)cc1S(=O)(=O)NCc1ccccc1.O=C(O)C(F)(F)F | 90% | 22% | 18%
CCn1ccc2c(N3CCCCS3(=O)=O)cc(C(=O)N[C@@H](Cc3ccccc3)[C@H](O)CNC(C)(C)c3cccc(C(F)(F)F)c3)cc21 | 97% | 98% | 6%

SMILES | Inhibition [1] | Inhibition [2] | Inhibition [3]
Cc1[nH]c(C)c(-c2ccc(-c3ccc(OC(F)(F)F)cc3)cc2)c(=O)c1Br | 96% | 97% | 33%
COc1cc(Nc2nccc(N3CCC(NS(=O)(=O)c4ccc(NC(C)=O)cc4)CC3)n2)cc(OC)c1OC | 91% | 42% | 0%
COc1ccc(NC(=O)c2cn(-c3ccc(C(C)(C)C)cc3)nc2C)cc1N1CCN(C)CC1 | 96% | 71% | 33%
COc1ccc(Cl)cc1NC(=O)Nc1ccnc2ccccc12 | 100% | 44% | 13%
Nc1c(Cl)cc(C(O)CNCCCCCCOCCc2ccc(CO)s2)cc1Cl.O=C(O)/C=C/C(=O)O (stereo not drawn) | 86% | 71% | 1%
CCCOc1cc(Cc2cnc(N)nc2N)cc(OC)c1OC | 85% | 1% | 21%
CC(C)C[C@H](NC(=O)c1ccc(OCCN2CCOCC2)cc1)C(=O)N[C@H](/C=N/N1CCN(C)C1=O)CCc1ccccc1 | 90% | 65% | 3%
CNCCNCc1cccc(-c2ccc(-c3nc4ccccc4[nH]3)cc2)c1.O=C(O)C(F)(F)F | 99% | 27% | 13%
COc1ccc(S(=O)(=O)N(CC(=O)NN=C(C)c2cccs2)c2cc(C)cc(C)c2)cc1OC | 97% | 43% | 12%
O=C(Cc1c[nH]cn1)Nc1cccc(-c2cccc(-c3nc4cc(C(F)(F)F)ccc4[nH]3)c2)c1 | 100% | 100% | 35%
Cc1ccccc1CN1CCCN(Cc2ccc(C(=O)Nc3ccc(C(C)(C)C)cc3)cc2)CC1.O=C(O)C(F)(F)F | 89% | 5% | 52%
Cc1nc2ccc([N+](=O)[O-])cc2c(=O)n1OCc1ccccc1 | 98% | 0% | 2%
CCCCCN1C(=O)N(c2ccc(Cl)c(Cl)c2)C(N(O)C(=O)Nc2ccc(Cl)c(Cl)c2)C1(C)C (stereo not drawn) | 94% | 99% | 0%
CC(O)C(=O)O.CCOc1ccc2nc3cc(N)ccc3c(N)c2c1 | 98% | 70% | 8%
COc1cc2nc(NCC3CCCCC3)nc(NCc3ccccc3)c2cc1OC | 100% | 100% | 18%
COc1cc2nc(Nc3ccc(Oc4ccccc4)cc3)nc(Nc3ccc(Oc4ccccc4)cc3)c2cc1OC | 95% | 45% | 5%
N=c1cc(C=Cc2ccc(O)cc2)[nH]c2ccccc12 | 100% | 14% | 15%
CCN1CCC(N(CCCCCCCCc2ccc(C(F)(F)F)cc2)C(=O)Cn2c(CCc3cccc(F)c3F)cc(=O)c3ccccc32)CC1.O=C(O)C(O)C(O)C(=O)O | 88% | 65% | 89%
CCc1cc(-c2onc(C(F)(F)F)c2-c2ccccc2)c(O)cc1OC | 98% | 73% | 16%

— ChEMBL document CHEMBL1157539, “Thousands of chemical starting points for antimalarial lead identification” (Nature, 2010)
